Out of some 69,000 compounds screened, about 950 (1.4%) showed an effect of 50% or more. For the sample, strong results were picked, then their nearest neighbours and some compounds at random.
System: Mycobacterium tuberculosis
Assay: Cornell M. t heat shock assay; further: in the data most compounds retested in dose-response had high values
Type: functional, organism-based
Design: dose or concentration left out as unconfirmed

Row | Structure (SMILES) | Percent Effect [%]
1 | Nc1cc(CCC2CN(Cc3ccc4cc[nH]c4c3)CCO2)ccn1 (stereo not given) | -29.21
2 | O=C(N1CCCC1)N1CCc2onc(COc3cccnc3)c2C1.O=C(O)C(F)(F)F | -4.712
3 | CCC(CN1CCCC1)NC(=O)C1(c2cccc(F)c2)CC1.O=C(O)CC(O)(CC(=O)O)C(=O)O (stereo not given) | -3.287
4 | CCn1nc(C)c2nc(C)nc(NC3CCCC3)c21 | 69.93
5 | Cc1ccc(N2CC[C@H]3O[C@H](C(=O)NCc4ccco4)CC[C@H]32)nn1.O=C(O)C(F)(F)F | -36.19
6 | O=C(O)C(F)(F)F.O=C1COC2(CCN(CC3CCC3)CC2)CN1c1cncnc1 | -21.31
7 | CCCc1nc(N2CCCN3CCC[C@H]3C2)c2cnn(C)c2n1 | -9.904
8 | COc1cccc(OC)c1CN1CC(=O)N(c2ccc(C)cc2)CC1C (stereo not given) | 53.82
9 | CC(C1CCN(Cc2ccc(N(C)C)nc2)CC1)N1CCOCC1 (stereo not given) | -22.49
10 | COC[C@]12COC[C@H]1CN(Cc1cc(OC)cc(OC)c1)C2.O=C(O)C(F)(F)F | 3.349
11 | CCn1ccc(-c2cc(NCCCOc3ccccc3C)nc(C)n2)n1 | 105.6
12 | CCn1nc(C)c(CN(Cc2ccccn2)Cc2ccccc2Cl)c1C | 58.2
13 | CC(C)(C)CN1CC(O)CN(C(=O)c2cccc(C(F)(F)F)c2)CC1=O (stereo not given) | 51.48
14 | Cc1nccn1CCCn1cncc1-c1ccc2c(c1)CCCN2C.Cl | -22.83
15 | COc1cccc(CN2C[C@@H]3COC[C@]3(COCc3ccncc3)C2)c1.O=C(O)C(F)(F)F.O=C(O)C(F)(F)F | -3.091
16 | CC(C)(O)CN1CC(C)(C)CN(C(=O)CCc2ccccc2)CC1=O | 52.03
17 | CNC(=O)NC(=O)CCN1CCN(c2nccs2)CC1 | 23.87
18 | CC(=O)c1ccc(NC(=O)N[C@H](C(=O)O)C(C)C)cc1 | -1.764
19 | Cc1ccc(C(=O)N2CCC3(CCN(C(=O)c4cccnc4)C3)CC2)o1.O=C(O)C(F)(F)F | 1.785
20 | Cc1ccc(CN(CCCn2ccnc2)Cc2[nH]cnc2C)s1.O=C(O)CC(O)(CC(=O)O)C(=O)O | -16.97
21 | Cc1ccc(-c2nc(CN3CCc4cnc(C)nc4C3)no2)cc1 | 7.068
22 | CCn1cc2c(n1)CN(CC1CC1)CC2COCC1CC1.O=C(O)C(F)(F)F (stereo not given) | 0.92
23 | CC(C)c1nc2c(n1C)CCN(Cc1nc(-c3ccoc3)no1)C2 | -1.716
24 | COCCN1CCCn2c(nc(Cn3cncn3)cc2=O)C1.O=C(O)C(F)(F)F | 17.08

Row | Structure (SMILES) | Percent Effect [%]
25 | CCc1[nH]c2c(CNc3nccc(N)n3)cc(F)cc2c1C | 15.63
26 | CCCC(=O)N(CCCN1CCOCC1)c1nc2c(C)c(C)ccc2s1.Cl | 46.86
27 | O=C(O)c1cc(-c2ccn(CC3CC3)n2)n2ccccc12 | -0.3144
28 | Cc1ccc2[nH]c(CN(C)Cc3ccccc3C(=O)O)nc2c1 | -3.354
29 | Cc1nn(C)c(C)c1C1CCCN1Cc1nc(N)c2ccccc2n1 (stereo not given) | -13.27
30 | O=C(NCCc1ccccn1)[C@@]12CCO[C@@H]1CCN(c1ncccn1)C2 | -5.799
31 | CN1CCN(C(=O)c2ncn3c2CN(C)S(=O)(=O)c2ccccc2-3)CC1.O=C(O)C(F)(F)F | -21.31
32 | O=C(Nc1cccnc1)[C@H]1CO[C@H]2CCNC[C@H]2C1.O=C(O)C(F)(F)F.O=C(O)C(F)(F)F | -15.71
33 | CC(C)N(C)C[C@H]1C[C@@H]2CN(Cc3ccco3)C[C@@H]2O1.O=C(O)C(F)(F)F.O=C(O)C(F)(F)F | -4.4
34 | CCCN(C(=O)c1cccnc1)c1nc2c(s1)CCc1c-2cnn1C | 19.23
35 | CC(C)CN1CCN(C(=O)CCn2cccn2)CC1 | 37.09
36 | CC(C)N(CCNc1nc(C2CCCC2)nc2c1cnn2C)C(C)C | 102.6
37 | Cc1ccc(NC(=O)NC(C)Cn2cccn2)cc1 (stereo not given) | 0.5452
38 | O=C(Cc1cccc(Cl)c1)N[C@@H]1CCNC[C@H]1O | -8.967
39 | O=C(C[C@@H]1COC[C@H]2CN(C(=O)c3cccnc3)C[C@@H]12)N1CCOCC1.O=C(O)C(F)(F)F | -5.703
40 | COc1cccc(C2CCN(c3ccc4cc[nH]c4n3)C2)c1OC (stereo not given) | 36.99
41 | CCCN(C(=O)c1ccncc1)c1nc2c(s1)CCc1c-2cnn1C | 61.93
42 | Cc1ccc(Oc2c(F)cccc2OC[C@@H](N)CC(C)C)cc1 | 104.6
43 | Fc1ccc(CN2C[C@@H](OCc3ccccn3)[C@H]3COC[C@H]32)cc1.O=C(O)C(F)(F)F.O=C(O)C(F)(F)F | 25.12
44 | CCOC(=O)CNC(=O)C1OC(c2ccccc2)=NN1C(C)=O (stereo not given) | 54.14
45 | Cc1[nH]ccc1C(=O)N1CCCC(c2nccn2Cc2cscn2)C1 (stereo not given) | -1.058
46 | CC(C)c1cc(NCC(O)c2ccccn2)n2nccc2n1 (stereo not given) | 105.1
47 | Cn1cc(-c2nc(CN3CCc4c(ncn4C)C3)cs2)cn1 | -15.5
48 | CCC(=O)NCC(=O)NCC1CCN(c2cc(Cl)ccc2C)C1 (stereo not given) | -4.009

Row | Structure (SMILES) | Percent Effect [%]
49 | CCc1n[nH]c(C2CN(Cc3ncc(CC)o3)CCO2)n1 (stereo not given) | -30.6
50 | O=C(O)C(F)(F)F.O=C(O)C(F)(F)F.c1cncc(-c2ncnc3c2CCN(Cc2cccs2)CC3)c1 | -18.81
51 | Cc1[nH]c2ccc(Cl)cc2c1CCNc1ncnc2c1CCNC2 | 96.99
52 | c1cnc(-c2nc(CN3CCn4c(nnc4C4CC4)C3)cs2)nc1 | 18.84
53 | COCCNC(=O)Cn1c(-c2ccc(F)cc2)nc(C)c(CCO)c1=O | 29.85
54 | Cc1ccc(CN2CCC3(CCC(=O)N3CC(=O)N(C)C)CC2)s1.O=C(O)C(F)(F)F | 11.8
55 | CC(c1cccc(-c2nccn2CCc2ccccn2)c1)N(C)C (stereo not given) | -27.93
56 | Cc1nc2cc(-c3nccn3C)nn2c(N2CCC(O)CC2)c1C.Cl | 0.7953
57 | CO[C@H]1CCN(S(=O)(=O)c2cccnc2)[C@@H]2CN(CC3CC3)C[C@H]12.O=C(O)C(F)(F)F.O=C(O)C(F)(F)F | 2.331
58 | COc1cccc(CNCc2nc3ccccc3c(=O)[nH]2)c1 | 81.36
59 | O=C(Nc1cccnc1)[C@H]1C[C@@H]2CN(C(=O)NC3CCCC3)C[C@H]1O2 | -0.1164
60 | Cc1noc(C)c1CN1CCO[C@H]2CN(Cc3nccn3C)C[C@H]21.O=C(O)C(F)(F)F.O=C(O)C(F)(F)F | -6.105
61 | O=C(O)C1(Oc2cccc(F)c2)CCN(C2CCOCC2)CC1 | 1.505
62 | O=C(Cc1ccccn1)N1CCN2C[C@H](Oc3cccc(F)c3)C[C@H]2C1.O=C(O)C(F)(F)F.O=C(O)C(F)(F)F | -12.23
63 | Cc1cc(C)n(CC2CCCN2C(=O)c2nccc3ccccc23)n1 (stereo not given) | 3.715
64 | Cc1nc2c(c(NCc3nc4ccccc4s3)n1)CCNCC2 | 105.4
65 | Cn1ncc2c1CN(Cc1ccc(F)cc1)CC2COCC1CC1.O=C(O)C(F)(F)F.O=C(O)C(F)(F)F (stereo not given) | -18.92
66 | Cc1nnc(NC(=O)CN2CCCC(Cn3cncn3)C2)s1 (stereo not given) | 2.027
67 | CC(C)c1cc(C(=O)N2C[C@H]3CC[C@@H]2CN(Cc2cscn2)C3)no1 | 37.62
68 | CCOc1ncccc1NC(=O)c1cc(C)sc1C | 19.66
69 | CC(=O)NCc1noc2c1CN(Cc1cccs1)CC2 | 18.13
70 | Cc1cccc(N2CCC3(CCCN(C(=O)c4cccnc4)C3)C2)n1.O=C(O)C(F)(F)F.O=C(O)C(F)(F)F (stereo not given) | -32.42
71 | CC(=O)N1N=C(c2ccccc2)OC1C(=O)NCC(=O)OC(C)(C)C (stereo not given) | 21.44
72 | CC1CN(C)CCN1C(=O)c1cnc2c(cnn2C2CCCC2)c1 (stereo not given) | -19.82

Row | Structure (SMILES) | Percent Effect [%]
73 | O=C(O)C(F)(F)F.O=C(O)C(F)(F)F.O=C(c1cccnc1)N1CCC2(CC1)COC(COc1ccccn1)C2 (stereo not given) | -16.52
74 | Cc1csc([C@@H]2C[C@H]3CN(c4ncc(F)cn4)C[C@H]3O2)n1.O=C(O)C(F)(F)F | 25.07
75 | CC(C)c1noc(CS(=O)(=O)Cc2nc(C(C)C)no2)n1 | -44.125
76 | CCC(C)Oc1ccc(CNCCNC(C)=O)cc1Cl (stereo not given) | -0.254
77 | Fc1cccc(CN2CCC(c3noc(-c4ccccn4)n3)CC2)c1F | 12.47
78 | COCCN1CCN(CCS(C)(=O)=O)CC1C (stereo not given) | -13.47
79 | O=C(O)C(F)(F)F.O=C(O)C(F)(F)F.c1cncc(-c2ccc3c(c2)CCC32CCN(Cc3nccs3)CC2)c1 | 74.6
80 | CN[C@@H]1CCC[C@@H](Oc2ccccc2Oc2ccc(C)cc2)[C@@H]1O | 50.23
81 | CN1CCC(c2nc3ccc(-c4cccc(F)c4)cn3n2)CC1.O=C(O)C(F)(F)F | 3.867
82 | CCCOC1CCCN(c2ccnc(C(=O)NCc3ccco3)c2)C1 (stereo not given) | 56.57
83 | Cn1c(CCN2CCN(c3ccc(O)cc3)CC2)nc2ccccc21 | -8.24
84 | CCS(=O)(=O)CCNc1nc(C2CCCC2)nc2c1cnn2C | -23.34
85 | Cc1nc(NC(C)C)nc2c1CN(Cc1nccn1C)CC2 | 12.34
86 | Cc1csc2ncc(-c3ccnc(N4CCC[C@@H]4CO)n3)c(=O)n12 | -11.68
87 | CNC(=O)CC1CCN(Cc2nc(-c3ccc(SC)cc3)oc2C)CC1 | 1.977
88 | Cc1csc(NC(=O)c2cnc(C3CCCN(C)C3)cn2)n1 (stereo not given) | 23.5
89 | Cc1cnc(Nc2cccc(C3CCCN3Cc3cn(C)nc3C)n2)s1 (stereo not given) | 104.4
90 | CCNC(=O)c1cn2cc(-c3ccccc3Cl)n(CC3CC3)c(=O)c2n1 | 99.63
91 | Cc1cccc(CN2CCC3(CC2)NC(=O)CC3c2ccccc2)n1.O=C(O)C(F)(F)F (stereo not given) | -4.61
92 | COCCNC(=O)Cn1c(C)cc2nc(SC)n(CC(C)C)c(=O)c21 | -7.488
93 | CC(N(C)Cc1nc2c(cnn2C)c(=O)[nH]1)C(C)(C)C (stereo not given) | 4.654
94 | O=C(C1NCCc2[nH]cnc21)N1CCC2(CC1)CNc1ccccc12 (stereo not given) | 80.65
95 | Cc1oncc1C(=O)N[C@@H]1CN(CC2CC2)C[C@@H]2CCCO[C@@H]21.O=C(O)C(F)(F)F | 28.88
